Experimental data taken from PubChem BioAssay (EPA / NIEHS).
The source made the active and inactive calls. The calls were made as follows: active = hit-call score of the fitted dose curve at least 0.9, where 1 is the maximum; inactive = score below 0.9.

Columns and labels:
Conditions in all cases: mRNA level, 48 h; actives raise or lower the signal
[1] = read-out: sulfotransferase 2A1 (SULT2A1), SULT2A1 (gene 6822); test: LTEA_HepaRG_SULT2A1: Life Technologies and Expression Analysis (LTEA) Assay for sulfotransferase 2A1 (SULT2A1) using HepaRG (AID 2283531)
Summary of the method: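 Cells were plated and cultured 48 h, switched to serum-free induction medium, then dosed in duplicate for 48 h (8 concentrations, max 100 uM). RNA was isolated and SULT2A1 expression measured by qRT-PCR; gain or loss of signal fitted relative to DMSO.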

[2] = read-out: Transforming Growth Factor (TGFA), TGFA (gene 7039); test: LTEA_HepaRG_TGFA: Life Technologies and Expression Analysis (LTEA) Assay for Transforming Growth Factor (TGFA) using HepaRG (AID 2283532)
Summary of the method: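 Differentiated HepaRG cells exposed 48 hours in serum-free induction medium, 0.5% DMSO vehicle, 8-point half-log series from 100 uM, in duplicate. TGFA mRNA by TaqMan qRT-PCR, normalised to ACTB, GAPDH, POLR2A; bidirectional fit versus DMSO.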

[3] = read-out: Transforming Growth Factor (TGFB1), TGFB1 (gene 7040); test: LTEA_HepaRG_TGFB1: Life Technologies and Expression Analysis (LTEA) Assay for Transforming Growth Factor (TGFB1) Transporter using HepaRG (AID 2283533)
Summary of the method: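 Expression change of TGFB1 in human HepaRG cells is measured after a 48 h chemical exposure, up to 100 uM in 0.5% DMSO vehicle. Curves are fitted in both directions relative to the DMSO baseline.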

[4] = read-out: TIMP1, TIMP1 (gene 7076); test: LTEA_HepaRG_TIMP1: Life Technologies and Expression Analysis (LTEA) Assay for TIMP1 using HepaRG (AID 2283534);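 also: TaqMan qRT-PCR signal normalized to ACTB GAPDH and POLR2A housekeeping genes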
Summary of the method: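 We dosed human liver HepaRG cultures for 48 hours with up to 100 uM test chemical and measured TIMP1 expression by qRT-PCR. Activity in either direction is fitted relative to the 0.5% DMSO vehicle.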

[5] = read-out: Tumor necrosis factor receptor 1 (TNFRSF1A), TNFRSF1A (gene 7132); test: LTEA_HepaRG_TNFRSF1A: Life Technologies and Expression Analysis (LTEA) Assay for Tumor necrosis factor receptor 1 (TNFRSF1A) using HepaRG (AID 2283535)
Summary of the method: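 Expression of TNFRSF1A in human HepaRG liver cells was measured by qRT-PCR 48 h after chemical dosing (maximum 100 uM). Bidirectional curve fitting used 0.5% DMSO as baseline.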

[6] = read-out: Thyroid Hormone Responsive (THRSP), THRSP (gene 7069); test: LTEA_HepaRG_THRSP: Life Technologies and Expression Analysis (LTEA) Assay for Thyroid Hormone Responsive (THRSP) using HepaRG (AID 2283536)
Summary of the method: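 Differentiated HepaRG cells treated 48 h in serum-free induction medium with 8 half-log concentrations up to 100 uM (0.5% DMSO), duplicates. THRSP mRNA by TaqMan qRT-PCR normalised to ACTB, GAPDH, POLR2A; bidirectional fit versus DMSO.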

[7] = read-out: UDP glucuronosyltransferase (UGT1A1), UGT1A1 (gene 54658); test: LTEA_HepaRG_UGT1A1: Life Technologies and Expression Analysis (LTEA) Assay for UDP glucuronosyltransferase (UGT1A1) using HepaRG (AID 2283538)
Summary of the method: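 Human liver HepaRG cultures receive test chemical for 48 h, up to 100 uM in 0.5% DMSO, with phenobarbital induction controls. UGT1A1 mRNA is measured by qRT-PCR and normalized to ACTB, GAPDH and POLR2A.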

[8] = read-out: UDP glucuronosyltransferase (UGT1A6), UGT1A6 (gene 54578); test: LTEA_HepaRG_UGT1A6: Life Technologies and Expression Analysis (LTEA) Assay for UDP glucuronosyltransferase (UGT1A6) using HepaRG (AID 2283539)
Summary of the method: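 Endpoint is UGT1A6 transcript induction or loss in a human liver cell line, quantified by TaqMan qRT-PCR 48 h after dosing. Concentrations ran from 100 uM downward in half-log steps in 0.5% DMSO; activity was fitted in both directions versus vehicle.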

[9] = read-out: X-box binding protein 1 (XBP1), XBP1 (gene 7494); test: LTEA_HepaRG_XBP1: Life Technologies and Expression Analysis (LTEA) Assay for X-box binding protein 1 (XBP1) using HepaRG (AID 2283540)
Summary of the method: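 Human HepaRG monolayers receive test chemical for 48 h across an eight-point half-log series starting at 100 uM. XBP1 mRNA gain or loss is scored against DMSO by qRT-PCR.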

[10] = read-out: Cellular tumor antigen p53 (Homo sapiens) (UniProt P04637); test: LTEA_HepaRG_TP53: Life Technologies and Expression Analysis (LTEA) Assay for Tumor Protein P53 (TP53) using HepaRG (AID 2283537)
Method: LTEA_HepaRG is a cell based, multiplexed-readout assay that uses HepaRG, a human liver cell line, with measurements taken at 48 hours after chemical dosing on a 96-well plate.LTEA_HepaRG_TP53 is one of 102 assay component(s) measured in the LTEA HepaRG cell culture assay. It is a marker of Oxidative Stress.Data from the assay component LTEA_HepaRG_TP53 was analyzed into 1 endpoint. This assay endpoint, LTEA_HepaRG_TP53, was analyzed with bidirectional fitting relative to DMSO as the negative control and baseline of activity. Using a type of inducible reporter, measures of mRNA induction for gain or loss-of-signal activity can be used to understand regulation of transcription factor activity. To generalize the intended target to other relatable targets, this assay endpoint is annotated to the dna binding intended target family, where the subfamily is tumor suppressor.
A total of 1060 chemcials from the ToxCast library were tested in eight-point concentration-response experiments. Cell culture and cytotoxicity assays were conducted at Thermo Fisher Scientific's Custom Services facility (Madison, WI). A single lot of human HepaRG cells (Thermo Fisher Scientific, Frederick, MD) was used for the cell culture experiments. 96-well format collagen type I coated plates of human HepaRG cells were prepared using established methods. Briefly, cryopreserved HepaRG cells were thawed, plated at a density of approximately 100,000 cells/well in HepaRG Thaw, Plate, and General Purpose media (HPRG770, Thermo Fisher Scientific), and incubated for 48 hours. 0.5% DMSO was selected as vehicle control to balance the requisite need of DMSO in HepaRG cultures to maintain differentiation (for example, baseline metabolism, proportions of hepatocytes vs. cholangiocytes), while enabling further hepatic receptor pathway activation (for example, PXR and CAR) in response to chemical exposure. 48 hours after plating, the culture medium was replaced with HepaRG Serum-Free Incudtion Media. Cells were exposed to each test chemical in duplicate and maintained in CO2 incubators for another 48 hours. Chemical plates were thawed to room temperature and 200x concentrations of treatment groups were prepared. 8-point conentration-reponse curves were made with the highest exposure at 100 uM, followed by half-log dilutions, all in 0.5% DMSO. Each test plate contained variouse controls, induction positive controls (1mM phenobarbital), cytotoxicity positive controls ([…] aflatoxin B1), vehicle controls (0.5% DMSO), and total lysis controls (0.5% DMSO). […] Fluidigm's 96.96 Dynamic ArrayTM (Fluidigm, Amsterdam, the Netherlands) technology was used for gene expression analyses by quantitative reverse transcription polymerase chain reaction (qRT-PCR, performed by Quintiles/Expression Analysis, Durham, NC)89. […]

Sequence of Cellular tumor antigen p53 (Homo sapiens) (P04637 whole entry, looked up): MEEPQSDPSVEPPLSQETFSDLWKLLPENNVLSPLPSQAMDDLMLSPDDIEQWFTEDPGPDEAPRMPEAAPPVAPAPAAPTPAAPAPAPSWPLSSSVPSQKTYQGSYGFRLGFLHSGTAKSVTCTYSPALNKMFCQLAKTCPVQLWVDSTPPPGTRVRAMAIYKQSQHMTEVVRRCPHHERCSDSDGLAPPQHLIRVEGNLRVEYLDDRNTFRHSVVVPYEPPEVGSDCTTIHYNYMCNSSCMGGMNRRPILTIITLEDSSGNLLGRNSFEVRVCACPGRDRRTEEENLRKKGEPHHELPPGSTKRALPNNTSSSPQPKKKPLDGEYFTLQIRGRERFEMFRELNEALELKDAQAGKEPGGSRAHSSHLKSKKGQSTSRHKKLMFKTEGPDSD

Compound: CCCCCCCCCCCCOS(=O)(=O)O
- AC50 [1]: 80.2 µM (active)
- outcome [2]: inactive
- AC50 [3]: 80.9 µM (active)
- outcome [4]: inactive
- outcome [5]: inactive
- AC50 [6]: 80.5 µM (active)
- AC50 [7]: 91.7 µM (active)
- AC50 [8]: 81 µM (active)
- outcome [9]: inactive

Compound: CN(C)CCOC(c1ccccc1)c1ccccc1
- outcome [1]: inactive
- outcome [2]: inactive
- outcome [3]: inactive
- outcome [4]: inactive
- outcome [5]: inactive
- AC50 [6]: 58.4 µM (active)
- outcome [7]: inactive
- outcome [8]: inactive
- outcome [9]: inactive

Compound: CS(=O)(=O)c1ccc([C@@H](CC2CCCC2)C(=O)Nc2cnccn2)cc1Cl
- AC50 [1]: 94.3 µM (active)
- outcome [2]: inactive
- AC50 [3]: 74.1 µM (active)
- outcome [4]: inactive
- outcome [5]: inactive
- AC50 [6]: 63.5 µM (active)
- AC50 [10]: 61.3 µM (active)
- AC50 [7]: 12.2 µM (active)
- AC50 [8]: 89.2 µM (active)
- outcome [9]: inactive

Compound: O=C1NS(=O)(=O)c2ccccc21
- outcome [1]: inactive
- outcome [2]: inactive
- outcome [3]: inactive
- outcome [4]: inactive
- outcome [5]: inactive
- outcome [6]: inactive
- outcome [7]: inactive
- outcome [8]: inactive
- outcome [9]: inactive

Compound: CCCCC=O
- outcome [1]: inactive
- outcome [2]: inactive
- outcome [3]: inactive
- outcome [4]: inactive
- outcome [5]: inactive
- outcome [6]: inactive
- outcome [7]: inactive
- outcome [8]: inactive
- outcome [9]: inactive

Compound: O=C(CCCN1CCC(O)(c2ccc(Cl)cc2)CC1)c1ccc(F)cc1
- AC50 [1]: 95.2 µM (active)
- AC50 [2]: 79.2 µM (active)
- AC50 [3]: 73.6 µM (active)
- outcome [4]: inactive
- AC50 [5]: 82.1 µM (active)
- outcome [6]: inactive
- AC50 [10]: 79.1 µM (active)
- AC50 [7]: 79.3 µM (active)
- AC50 [8]: 76.1 µM (active)
- outcome [9]: inactive

Compound: CCCCc1oc2ccccc2c1C(=O)c1cc(I)c(OCCN(CC)CC)c(I)c1
- AC50 [1]: 70.5 µM (active)
- AC50 [2]: 55.3 µM (active)
- outcome [3]: inactive
- outcome [4]: inactive
- outcome [5]: inactive
- AC50 [6]: 68.7 µM (active)
- AC50 [10]: 66.8 µM (active)
- AC50 [7]: 60.7 µM (active)
- AC50 [8]: 55.5 µM (active)
- outcome [9]: inactive

Compound: CCCCC(CC)C(=O)O (stereo not given)
- outcome [1]: inactive
- outcome [2]: inactive
- outcome [3]: inactive
- outcome [4]: inactive
- outcome [5]: inactive
- outcome [6]: inactive
- outcome [7]: inactive
- outcome [8]: inactive
- outcome [9]: inactive
